Test results as given in PubChem BioAssay.
Calls of active or inactive are those of the source. Unless noted, how the calls were made is not given here.

Key:
[1] = resazurin metabolic signal in HepG2 cells – cell-based, resazurin fluorescence, 24 h, PK04 Diversity Set, profiling panel (AID 1172); details: HepG2 viability, higher = more signal; further: test concentration not given here
[2] = budding yeast growth changes without added modifier – OD600, strain BY4716, 24 h, basal condition, primary screen (AID 1173); details: S. cerevisiae BY4716 growth, OD600, 24 h; higher = more signal, called active from +8 up or from −8 down
[3] = viability profiling in MM1S myeloma cells – cell-based, resazurin fluorescence, basal, 24 h, PK04 Diversity Set, profiling panel (AID 1174); details: higher = more signal, called active from +8 up or from −8 down;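 further: MM1S multiple myeloma cell line; test concentration not given here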
[4] = biological target: Dihydroorotate dehydrogenase (quinone), mitochondrial (Plasmodium falciparum (isolate 3D7)) (UniProt Q08210); assay: inhibition of P. falciparum DHODH – biochemical, C-terminal His tag, absorbance 600 nm, primary screen (AID 1175); details: PfDHODH enzyme, DCIP absorbance 600 nm; higher = more signal, called active from +8 up or from −8 down;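 further: recombinant parasite enzyme with a five histidine tag at its C terminus; test concentration not given here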
[5] = inhibition of PAO1 biofilm formation – strain PAO1, LB-PBS medium, absorbance 600 nm, primary screen (AID 1176); further: test concentration not given here; details: P. aeruginosa PAO1 growth/biofilm, A600, 12 h; higher = more signal
[6] = growth modulation of vineyard yeast isolate – strain RM11-1a, OD600, basal, 24 h, primary screen (AID 1177);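 further: cultures grown under basal conditions with no added stressor; test concentration not given here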; details: S. cerevisiae RM11-1a growth, OD600, 24 h; higher = more signal, called active from +8 up or from −8 down
[7] = growth of efflux-deficient E. coli DRC39 – strain DRC39, OD650, 24 h, E. coli filamentation inducers, primary screen (AID 1178);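 further: growth measured as culture turbidity by optical density at 650 nm; test concentration not given here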; details: E. coli DRC39 acrAB, higher = more signal, called active from +8 up or from −8 down
[8] = growth of efflux-deficient E. coli DRC39 – strain DRC39, OD650, 48 h, E. coli filamentation inducers, primary screen (AID 1179);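 further: screen aims at cell division blockers that make cells filament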; details: E. coli DRC39 delta-acrAB growth, higher = more signal, called active from +8 up or from −8 down
[9] = viability profiling in RPMI8226 myeloma cells – cell-based, resazurin fluorescence, basal, 24 h, PK04 Diversity Set, profiling panel (AID 1180); details: higher = more signal;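 further: RPMI8826 multiple myeloma cell line at 5000 cells per well; test concentration not given here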
[10] = biological target: E3 ubiquitin-protein ligase XIAP (Homo sapiens) (UniProt P98170); assay: small molecules binding XIAP protein – biophysical, small-molecule microarray, fluorescence 635 nm, primary screen (AID 1181); details: higher = more signal;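 further: score merges 667 nm emission and signal to noise over triplicate slides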
Sequence of E3 ubiquitin-protein ligase XIAP (Homo sapiens) (P98170 whole entry, looked up): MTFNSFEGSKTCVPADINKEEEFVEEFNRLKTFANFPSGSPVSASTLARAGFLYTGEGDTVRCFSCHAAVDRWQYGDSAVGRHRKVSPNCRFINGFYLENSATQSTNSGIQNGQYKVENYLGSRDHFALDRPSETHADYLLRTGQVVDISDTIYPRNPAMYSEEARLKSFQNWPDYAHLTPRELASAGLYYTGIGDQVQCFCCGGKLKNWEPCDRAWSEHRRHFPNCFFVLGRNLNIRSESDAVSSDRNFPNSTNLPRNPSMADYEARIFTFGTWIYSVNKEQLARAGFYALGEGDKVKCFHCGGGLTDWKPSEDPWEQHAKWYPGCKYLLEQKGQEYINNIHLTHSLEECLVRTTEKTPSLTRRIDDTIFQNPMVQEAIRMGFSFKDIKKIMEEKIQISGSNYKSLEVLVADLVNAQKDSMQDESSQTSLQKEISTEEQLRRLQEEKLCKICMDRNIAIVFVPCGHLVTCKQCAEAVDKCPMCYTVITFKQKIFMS

Sequence of Dihydroorotate dehydrogenase (quinone), mitochondrial (Plasmodium falciparum (isolate 3D7)) (Q08210 whole entry, looked up): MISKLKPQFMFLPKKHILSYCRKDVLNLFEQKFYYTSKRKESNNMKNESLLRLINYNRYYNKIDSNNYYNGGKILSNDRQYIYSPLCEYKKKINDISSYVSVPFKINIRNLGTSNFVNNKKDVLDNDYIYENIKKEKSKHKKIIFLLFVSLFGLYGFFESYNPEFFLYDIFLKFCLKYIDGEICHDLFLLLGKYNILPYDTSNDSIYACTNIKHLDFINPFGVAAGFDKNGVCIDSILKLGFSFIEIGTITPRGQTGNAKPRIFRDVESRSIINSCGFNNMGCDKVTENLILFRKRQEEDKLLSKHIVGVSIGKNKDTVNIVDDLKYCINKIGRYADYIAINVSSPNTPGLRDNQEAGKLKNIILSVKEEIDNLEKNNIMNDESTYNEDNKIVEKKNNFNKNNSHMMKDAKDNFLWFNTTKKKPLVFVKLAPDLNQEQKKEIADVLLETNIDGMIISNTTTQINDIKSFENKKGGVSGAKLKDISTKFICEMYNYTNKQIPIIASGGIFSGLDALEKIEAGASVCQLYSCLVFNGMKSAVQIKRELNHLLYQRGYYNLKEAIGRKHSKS

| SMILES | z-score [1] | z-score [2] | z-score [3] | composite z-score [4] | z-score [5] | z-score [6] | z-score [7] | z-score [8] | z-score [9] | composite z-score [10] |
| --- | --- | --- | --- | --- | --- | --- | --- | --- | --- | --- |
| O=C1[C@H]2C=C(I)[C@H](C[C@@H]2c2ccccc2)[C@@]12CO2 | -0.488 | -11.5 (active) | -0.886 (inactive) | -0.376 (inactive) | 0.236 (inactive) | -2.23 (inactive) | -0.791 (inactive) | -1.24 (inactive) | -0.603 | -0.223 |
| COc1cc(OC)c(C(O)C2C=CC3C(=O)N(c4ccccc4)C(=O)C3N2Nc2ccc(C(C)C)cc2)cc1Br (stereo not given) | 0.092 | -4.46 (inactive) | -0.263 (inactive) | 0.145 (inactive) | 2.24 (inactive) | 0.171 (inactive) | 0.238 (inactive) | 0.48 (inactive) | 0.289 | 0.0838 |
| NC(=O)N1C(=O)C2C(C1=O)C1C=C(CCCO)C2C(C2CC2)N1Cc1sc2ccccc2c1Cl (stereo not given) | 0.146 | -6.04 (inactive) | 0.691 (inactive) | -0.744 (inactive) | -0.0099 (inactive) | 0.269 (inactive) | 0.718 (inactive) | 0.152 (inactive) | 0.555 | 0.0374 |
| O=C1[C@H]2C=C(I)[C@H](C[C@@H]2OCCCCCCO)[C@@]12CO2 | 0.21 | -1.77 (inactive) | -0.394 (inactive) | 0.742 (inactive) | 1.13 (inactive) | -0.473 (inactive) | -0.875 (inactive) | -0.482 (inactive) | -0.658 | -0.109 |
| COC(=O)[C@@]1(Cc2ccc(F)cc2)[C@H]2c3cc(C(=O)N4CCCC4)n(Cc4ccccn4)c3C[C@H]2CN1C(=O)c1ccccc1 | -1.52 | 1.32 (inactive) | -2.15 (inactive) | 0.29 (inactive) | 1.03 (inactive) | 0.938 (inactive) | -0.81 (inactive) | -0.962 (inactive) | -2.45 | 0.0945 |
| C=CCNC(=O)[C@H]1[C@@H]2C(=O)O[C@@H](c3ccccc3)[C@@H](c3ccccc3)N2[C@@H](c2ccc(OCCO)cc2)[C@]12C(=O)Nc1ccccc12 | 0.429 | 0.997 (inactive) | 1.13 (inactive) | -0.26 (inactive) | -0.172 (inactive) | 1.69 (inactive) | 0.237 (inactive) | -0.564 (inactive) | 0.608 | 0.347 |
| C=CCNC(=O)[C@H]1[C@@H]2C(=O)O[C@@H](c3ccccc3)[C@@H](c3ccccc3)N2[C@@H](c2ccccc2OCCO)[C@]12C(=O)N(C(=O)OCCOC)c1ccc(C#Cc3ccc(OC)cc3)cc12 | -0.345 | 1.19 (inactive) | -0.637 (inactive) | -0.306 (inactive) | 2.23 (inactive) | 3.16 (inactive) | -0.604 (inactive) | 0.582 (inactive) | -1.17 | -0.113 |
| COC(=O)[C@@]1(Cc2ccccc2)[C@H]2c3cc(C(=O)N(C)C)n(Cc4ccc(C(F)(F)F)nc4)c3C[C@H]2CN1C(=O)c1ccccc1 | -0.634 | 2.47 (inactive) | -1.11 (inactive) | -0.125 (inactive) | 0.563 (inactive) | 1.02 (inactive) | -0.46 (inactive) | 0.03 (inactive) | -0.693 | -0.242 |
| COC(=O)[C@@]1(Cc2ccc(F)cc2)[C@H]2c3cc(C(=O)N4CCCC4)n(Cc4cc(F)cc5c4OCOC5)c3C[C@H]2CN1C(=O)c1ccccc1 | -1.29 | 1.9 (inactive) | -0.931 (inactive) | -0.224 (inactive) | -0.25 (inactive) | 1.31 (inactive) | 0.462 (inactive) | -1.11 (inactive) | -2.88 | 0.334 |
| C=C(CCCC)/C(=C/C[C@@H](OC(C)=O)c1ccc(CO)o1)c1cnc2ccccc2c1 | -1.53 | -0.293 (inactive) | -0.291 (inactive) | -6.85 (inactive) | 0.0022 (inactive) | 0.324 (inactive) | -1.1 (inactive) | -0.856 (inactive) | -0.521 | 0.1 |
| CC1CC/C=C\[C@H]2OC34C=CCN(Cc5ccccc5)C(=O)[C@H]3N(CCCCCCO)C(=O)[C@@H]4C2C(=O)O1 (stereo not given in full) | 0.279 | -0.885 (inactive) | 0.507 (inactive) | 0.285 (inactive) | -1.06 (inactive) | -0.38 (inactive) | 0.608 (inactive) | 1.01 (inactive) | 1.15 | -0.0741 |
| CC(C)C[C@H]1NC(=O)C([C@@H](C)OCc2ccccc2)NC(=O)[C@@]23C(=O)N[C@@H](Cc4ccccc4)C2[C@H](C)[C@@]2(C)O[C@H]2C3/C=C/C/C=C\CNC1=O (stereo not given in full) | -0.662 | -0.0256 (inactive) | -0.521 (inactive) | -0.116 (inactive) | 0.294 (inactive) | -0.3 (inactive) | 0.12 (inactive) | -0.0809 (inactive) | -0.0732 | 0.172 |
| CC(C)N1C(=O)C[C@@](C(=O)NCCN2CCOCC2)(c2ccc([N+](=O)[O-])cc2)[C@H]1c1ccc(CO)cc1 | 1.68 | -1.39 (inactive) | 0.795 (inactive) | -0.1 (inactive) | -0.838 (inactive) | -0.291 (inactive) | 0.0506 (inactive) | 0.445 (inactive) | 1.23 | -0.0747 |
| NCCCCCCNC(=O)[C@@H]1C[C@@H]2C(=O)N3CCC[C@H]3C(=O)N2[C@@H]1c1cccc(OCCO)c1 | 0.158 | -1.44 (inactive) | 0.711 (inactive) | 0.101 (inactive) | -1.23 (inactive) | -0.853 (inactive) | 0.699 (inactive) | 0.768 (inactive) | -0.0931 | -0.0172 |
| CCOC(=O)C1=CC[C@@H](c2ccc(OC)cc2)N(S(=O)(=O)c2ccc(C)cc2)[C@H]1CC | 0.0292 | -1.82 (inactive) | -0.289 (inactive) | -1.04 (inactive) | 0.505 (inactive) | -0.0802 (inactive) | 0.608 (inactive) | 1.87 (inactive) | -0.793 | -0.321 |
| CCOC(=O)C[C@H]1[C@H](OC(=O)c2ccccc2-c2ccccc2)[C@@H](NC(=O)c2ccc3ccccc3c2)c2cc(OCCCO)ccc2N1C(=O)Cc1ccc(OC)cc1 | -0.397 | 0.118 (inactive) | -0.142 (inactive) | -0.0597 (inactive) | -0.283 (inactive) | -0.899 (inactive) | -0.516 (inactive) | -0.404 (inactive) | -0.0439 | 0.0711 |
| CCOC(=O)C1=CCC(c2cc3ccccc3[nH]2)N(CCN2CC(C(=O)OCC)=CCC2c2cc3ccccc3[nH]2)C1 (stereo not given) | -0.474 | 0.897 (inactive) | -1.98 (inactive) | 0.268 (inactive) | 0.878 (inactive) | 0.614 (inactive) | 0.852 (inactive) | -0.732 (inactive) | -0.458 | 1.16 |
| CCOc1cc(C(O)C2C=CC3C(=O)N(c4ccccc4)C(=O)C3N2Nc2ccccc2F)ccc1O (stereo not given) | -1.42 | -3.57 (inactive) | -0.454 (inactive) | 0.717 (inactive) | 0.931 (inactive) | 1.78 (inactive) | -0.223 (inactive) | -0.541 (inactive) | -0.318 | -0.273 |
| CO[C@H]1O[C@H](CO)[C@@H](OC(=O)Nc2ccccc2)[C@H](OC(=O)Nc2ccccc2)[C@H]1OC(=O)Nc1ccccc1 | -1.08 | 0.0367 (inactive) | -2.78 (inactive) | 1.02 (inactive) | -0.317 (inactive) | 1.84 (inactive) | 1.48 (inactive) | 0.536 (inactive) | -1.95 | -0.0125 |
| O=C1c2ccccc2[C@@]2(Cc3ccccc3N(Cc3ccccc3)C2=O)[C@H](c2ccc(CO)cc2)N1Cc1ccccc1Cl | 0.645 | 0.0388 (inactive) | 0.685 (inactive) | -3.2 (inactive) | -0.425 (inactive) | 0.0513 (inactive) | 0.134 (inactive) | 0.86 (inactive) | 0.694 | 0.147 |
| CCCC=C(CCC)[C@@H](NC(=O)c1ccc(C(F)(F)F)cc1)c1ccc(C(F)(F)F)cc1 | 0.706 | 2.01 (inactive) | 0.126 (inactive) | 0.256 (inactive) | 0.219 (inactive) | 2.66 (inactive) | -0.101 (inactive) | 0.0205 (inactive) | -1.9 | 1.11 |
| CC(C)c1nc2cc(Br)ccc2c(=O)o1 | 0.693 | 1.25 (inactive) | -0.47 (inactive) | 0.374 (inactive) | 0.13 (inactive) | 0.0542 (inactive) | 0.692 (inactive) | 1.24 (inactive) | 0.0076 | 0.0705 |
| C[N+](C)(C)CCCC[C@@H]1NC(=O)[C@H]2C[C@@H](C(=O)NCCCCCNC(=O)CS)[C@@H](c3cccc(OCCO)c3)N2C1=O | -0.226 | -0.307 (inactive) | 0.703 (inactive) | -0.867 (inactive) | 0.298 (inactive) | -1.13 (inactive) | -0.133 (inactive) | -0.779 (inactive) | 0.401 | -0.102 |
| [N-]=[N+]=Nc1ccccc1C[C@]1(C(=O)N2CCOCC2)N=C(c2ccc(OCCCO)cc2)O[C@H]1c1ccccc1N=[N+]=[N-] | -1.37 | -2.51 (inactive) | -3.41 (inactive) | -0.481 (inactive) | -0.444 (inactive) | 0.275 (inactive) | 1.16 (inactive) | 2.48 (inactive) | -2.65 | 0.446 |
| CC(C)(C)N1CC=CC23O[C@@H]4C=CCCOC(=O)C4[C@H]2C(=O)N(CCCCCCO)[C@@H]3C1=O (stereo not given in full) | 0.0735 | -0.437 (inactive) | -0.176 (inactive) | 0.713 (inactive) | -0.456 (inactive) | 0.735 (inactive) | -0.0435 (inactive) | 0.43 (inactive) | 0.382 | 0.189 |
| COc1ccc([Si](C)(C)[C@H]2[C@H](CCO)O[C@@]3(C(=O)N(Cc4cccc(N(C=O)c5ccccc5)c4)c4ccccc43)[C@@H]2C)cc1 | -1.85 | 1.27 (inactive) | -3.37 (inactive) | 0.105 (inactive) | 1.45 (inactive) | 4.32 (inactive) | 1.61 (inactive) | 1.41 (inactive) | -3.77 | 0.203 |
